Laboratory results: the supplement of paper PMC6555819

Key:
Assay in all cases: PBM binding z-score (relative to random genomic background probes); higher = stronger binding; sequences stand for … in GC…GCGATTGACAGCGTAGAATGAAGG
[1] = test system: PPARg:RXRa DBDmut IVT, anti-RXR (DBD mutation: RXRa K156A/R161A, NR concentration 270 nM, RXRa partner concentration 90 nM)
In short: (§1)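 Random background probes are the reference for binding z-scores. These scores derive from regression-normalized fluorescence on custom Agilent 4×180K protein-binding microarrays incubated 1 h with ligand-free nuclear receptor dimers. Binding was detected with antibodies against each partner (one per run).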

[2] = test system: PPARg:RXRa IVT, anti-PPARg (NR concentration 270 nM, RXRa partner concentration 90 nM)
In short: as §1

[3] = test system: PPARg DBDmut:RXRa IVT, anti-PPARg (DBD mutation: PPARg1 K132A/R137A, NR concentration 270 nM, RXRa partner concentration 90 nM)
In short: as §1

[4] = test system: PPARg DBDmut IVT, anti-PPARg (DBD mutation: PPARg1 K132A/R137A, NR concentration 270 nM)
In short: as §1

[5] = test system: PPARg homodimer (NR concentration 180 nM)
In short: as §1

[6] = test system: PXR:RXRa (NR concentration 270 nM, RXRa partner concentration 90 nM)
In short: as §1

[7] = test system: PXR homodimer (NR concentration 270 nM)
In short: as §1

[8] = test system: RARa:RXR (NR concentration 270 nM, RXRa partner concentration 90 nM)
In short: as §1

[9] = test system: RARa homodimer (NR concentration 270 nM)
In short: as §1

[10] = test system: RARb:RXRa (NR concentration 270 nM, RXRa partner concentration 90 nM)
In short: as §1

[11] = test system: RARb homodimer (NR concentration 270 nM)
In short: as §1

[12] = test system: RARg:RXRa (NR concentration 270 nM, RXRa partner concentration 90 nM)
In short: as §1

[13] = test system: RARg homodimer (NR concentration 270 nM)
In short: as §1

[14] = test system: RXRa DBDmut IVT, anti-RXR (DBD mutation: RXRa K156A/R161A, NR concentration 90 nM)
In short: as §1

[15] = test system: RXRa homodimer (NR concentration 180 nM)
In short: as §1

[16] = test system: THRa:RXRa (NR concentration 90 nM, RXRa partner concentration 90 nM)
In short: as §1

[17] = test system: THRa homodimer (NR concentration 90 nM)
In short: as §1

[18] = test system: VDR homodimer (NR concentration 270 nM)
In short: as §1

Sequence	PBM binding z-score [1]	PBM binding z-score [2]	PBM binding z-score [3]	PBM binding z-score [4]	PBM binding z-score [5]	PBM binding z-score [6]	PBM binding z-score [7]	PBM binding z-score [8]	PBM binding z-score [9]	PBM binding z-score [10]	PBM binding z-score [11]	PBM binding z-score [12]	PBM binding z-score [13]	PBM binding z-score [14]	PBM binding z-score [15]	PBM binding z-score [16]	PBM binding z-score [17]	PBM binding z-score [18]
ATCTCTTGGTAAAGTTCAGTGAAAGATCGATAGA	0.216	0.63	1.4	1.94	1.76	2.41	2.31	1.63	1.65	2.82	2.41	2.08	2.53	2.06	1.04	0.889	0.154	2.21
CGTCCAAGCTCATAGGAGGTCAGTGAAGACAGAT	0.199	0.722	-0.21	-0.262	1.08	1.59	0.494	1.79	0.761	2.03	2.8	1.69	2.04	0.593	1.22	2.38	0.642	0.938
CAAACTAGGTCACGAAAGGTCAAACTCGAATGAC	8.89	8.97	2.74	2.02	5.15	7.23	4.8	7.97	4.28	5.84	5.84	8.21	9.05	2.91	8.85	5.26	2.82	4.06
ATCTCTAGGTAACCAGGTTCAGTGAATGCCGAAC	3.75	3.09	0.459	0.795	1.07	0.948	0.388	0.808	0.438	0.668	0.891	0.484	0.267	0.664	0.776	1.33	0.822	2.53
CCGAGTGGGGCAAGGTTACCATAACGCACAGCCA	1.75	3.14	-0.586	-0.492	0.921	0.439	0.123	1.16	-0.144	1.4	1.3	1.07	1.2	-0.421	1.3	1.53	0.265	0.121
TAATATAGGTAAAGGTGAAAGTCGAACGATATGA	6.04	6.44	2.33	2.3	2.1	1.02	0.701	1.8	1.92	2.03	1.71	1.62	1.66	-0.417	2.32	1.45	0.232	0.489
AATACAGGGTCTTCGTAGGCCAGAGTACGCACAG	0.0875	0.764	0.236	0.68	-0.584	-0.0215	-0.304	0.585	0.404	0.544	0.449	0.222	0.45	0.168	0.437	1.6	-0.387	0.396
CAAACTAGGTCACCAAAGGTCAAAGTCGAATGAC	8.22	9.1	3.38	2.17	3.38	6.88	2.28	7.52	3.8	5.85	5.94	7.87	8.54	2.57	7.91	5.17	2.46	3.85
GCTATTAGTTCAAAGGGCAACCGAATGATTCTCG	0.957	1.81	0.146	0.19	2.2	3.21	1.29	4.32	1.11	3.3	2.95	3.39	2.76	3.02	4.05	1.74	-0.325	1.87
CGTCCAAGGTCAATGCTAGGTCAGTGCAAGCATT	3.46	3.77	-0.816	-0.276	4.69	4.69	1.57	5.52	1.48	5.25	5.12	7.51	6.92	3.53	5.11	4.39	3.05	3.46
CCTATTAGTTGACCATAAGGGCAACCGAAGCTCG	0.774	0.558	0.33	0.387	1.7	1	0.754	1.37	1.39	1.7	2.05	1.31	0.855	0.655	1.02	2.02	1.34	1.07
GCCTATAGGTAATACAAGGTGAAAGTCCGATTGT	1.99	1.53	0.858	0.233	0.234	0.642	0.00334	0.994	-0.186	0.666	0.782	0.406	0.334	0.0892	0.582	4.25	1.06	-0.376
TCTCGGAGGACACGAAAGGTCAGAGCACGACATC	1.29	1.57	0.69	-0.292	4.15	4.24	0.7	4.89	2.34	4.09	4.5	5.01	5.15	1.04	4.09	3.67	1.29	1.49
TCAGACAGGTGAAGATAACTCAGGTACGCAGTCG	2.79	0.984	0.555	0.567	0.861	0.46	0.241	0.891	0.4	1.1	0.661	0.712	0.748	1.15	1.13	0.737	0.4	0.623
GCTAGCAGGCCATTTGGGTCAATCAATGACGGGC	1.77	1.92	-1.29	-0.902	-0.569	0.511	0.261	0.95	-0.573	1.3	1.62	0.878	1.21	0.0646	0.805	1.87	0.12	-0.0302
TTACCAAGGTGAGGTGAGGTCGTTGATCCAACTC	1.36	2.9	-0.05	-0.0548	0.645	4.64	0.773	2.2	-0.25	1.93	2.09	1.42	1.41	0.267	1.86	4.41	2.84	2.28

Sequence	PBM binding z-score [1]	PBM binding z-score [2]	PBM binding z-score [3]	PBM binding z-score [4]	PBM binding z-score [5]	PBM binding z-score [6]	PBM binding z-score [7]	PBM binding z-score [8]	PBM binding z-score [9]	PBM binding z-score [10]	PBM binding z-score [11]	PBM binding z-score [12]	PBM binding z-score [13]	PBM binding z-score [14]	PBM binding z-score [15]	PBM binding z-score [16]	PBM binding z-score [17]	PBM binding z-score [18]
ATATGTAGGTTAAGGGTGATTCAGGTTGGTTCGC	7.67	6.98	1.59	1.38	3.75	1.63	1.19	1.72	1.64	1.54	1.8	1.14	1.06	0.792	1.62	1.56	1.39	1.41
TCTCGGAGGACACGACAGGTCAGAGCTCGACATC	0.919	0.745	0.0844	-0.496	0.53	1.27	-0.142	1.6	0.0819	2.62	2.87	2.35	3.16	0.685	1.41	2.96	1.04	0.677
CGTCACAGTTCAACTAAGGTAACGTAAAGCACGC	0.343	1.09	0.467	1.1	1.58	3.88	1.47	2.28	0.677	3.1	2.56	3.25	3.37	3.38	2.76	5.11	2.19	2.16
CGAACTAGGTCAAGGACAGTGGATCTCCGCACGC	8.19	7.79	1.43	0.272	0.876	0.906	-0.161	1.62	0.0729	3.84	3.1	3.74	4.5	1.34	2.41	3.05	2	0.315
ATCTCTACGTAAAGATAGTTCAGTGAATGCAAAT	-0.595	0.188	0.317	1.43	-0.705	0.115	0.219	-0.211	0.168	0.474	0.65	0.0953	0.572	0.102	0.153	0.0897	-0.716	0.535
TCTCGGAGGATACGAAGGTCAGAGCTTTCCAGAG	1.14	0.245	-1.41	-1.19	0.218	1.09	-0.447	1.64	-0.378	2.33	2.95	1.93	2.03	0.133	1.65	1.57	-0.156	0.224
CAAACTAGGTCACGAAAGGTCTAAGTCGAATGAC	8.65	9.08	1.37	1.82	2.76	3.68	0.0383	3.59	0.679	4.39	3.98	5.04	5.84	1.6	4.23	4.1	1.73	0.873
GGCACGAGGGCAAAGTTGATAGCATCTGTCGACG	2.51	2.98	-0.61	-0.775	0.977	1.11	0.289	1.56	-0.644	2.54	1.26	2.26	1.99	2.39	2.19	1.33	-0.552	1.29
GGTTGTAGATCAAGGTTAAGAAAGACTAAGCTAA	0.74	1.03	0.337	0.177	1.28	0.988	0.866	1.16	1.7	1.17	0.97	0.695	0.809	0.0764	0.901	1.53	0.54	0.584
TAGCCTAGGTCATTCAGGGGCCAGTATTGAAAGC	1.67	2.66	-0.277	-0.0243	2.68	2.72	-0.361	3.99	-0.562	3.8	3.3	6.04	4.51	2.08	2.72	3.47	0.833	2.03
TCTAGTTGGTCACAGGTCACACACTCGAAATGCG	3.01	4.53	1.58	1.96	2.52	3.06	0.924	3.51	1.49	3.33	3.55	3.75	3.33	1.62	3.83	2.96	1.97	1.7
CCGTACGGGTCACTCCAGGTTATAGCATCGGAGT	1.15	2.49	-0.309	-1.04	1.42	5.22	0.156	3.89	-0.104	3.64	3.26	4.74	4.74	1.62	5.04	5.05	0.303	1.37
GCCTACGGGTCAAAGGTTATAGCATGAATAGAAT	2.12	4.99	1.03	0.485	1.95	6.12	0.219	8.24	0.254	4.34	3.15	6.82	4.24	1.55	9.55	3.62	-0.143	1.08
TCATATAGCTAAATGCTAGGTGAAAGTCCGATCT	1.45	0.452	0.679	0.932	0.101	0.31	-0.278	0.514	-0.0788	0.00512	0.184	0.0741	0.129	0.952	0.435	0.577	-0.00445	-0.29
CATACAGTGTCAGCTAGGCCAGAGTAGGGACGGC	-0.0696	0.608	0.171	-0.0038	-0.0558	-0.453	-0.457	-0.228	0.038	1.04	0.245	0.397	0.832	-0.017	0.0865	0.027	0.00703	-0.455
